Assay results: PubChem BioAssay
Results filed as inconclusive are left out. Active and inactive are the calls of the source.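 Rule for the calls, unless noted: active = viability at or below 10% of carrier control in both of two separate runs; inconclusive = viability at or below 10% in only one of the two runs; inactive = the rest.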

Legend:
[1] = reducers of endogenous Her2 protein level, primary screen, SKBR3 breast tumor cells, AlphaScreen, ATP viability (AID 461;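 active = Her2 level under about 52% in both replicate screens, with viability over 70% of control, limit read from the data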;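 for Her2 level: lower value means less Her2 protein in the cells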;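 for viability: percent of carrier control wells set as 100% viability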); conditions: 18-24 h, measured here: SKBR3 viability, ATP luminescence, at 10 µM
[2] = target: Receptor tyrosine-protein kinase erbB-2 (Homo sapiens) (UniProt P04626); experiment: as above; conditions: 18-24 h, at 10 µM, stronger effect = lower value
Receptor tyrosine-protein kinase erbB-2 (Homo sapiens), sequence (P04626 whole entry, looked up): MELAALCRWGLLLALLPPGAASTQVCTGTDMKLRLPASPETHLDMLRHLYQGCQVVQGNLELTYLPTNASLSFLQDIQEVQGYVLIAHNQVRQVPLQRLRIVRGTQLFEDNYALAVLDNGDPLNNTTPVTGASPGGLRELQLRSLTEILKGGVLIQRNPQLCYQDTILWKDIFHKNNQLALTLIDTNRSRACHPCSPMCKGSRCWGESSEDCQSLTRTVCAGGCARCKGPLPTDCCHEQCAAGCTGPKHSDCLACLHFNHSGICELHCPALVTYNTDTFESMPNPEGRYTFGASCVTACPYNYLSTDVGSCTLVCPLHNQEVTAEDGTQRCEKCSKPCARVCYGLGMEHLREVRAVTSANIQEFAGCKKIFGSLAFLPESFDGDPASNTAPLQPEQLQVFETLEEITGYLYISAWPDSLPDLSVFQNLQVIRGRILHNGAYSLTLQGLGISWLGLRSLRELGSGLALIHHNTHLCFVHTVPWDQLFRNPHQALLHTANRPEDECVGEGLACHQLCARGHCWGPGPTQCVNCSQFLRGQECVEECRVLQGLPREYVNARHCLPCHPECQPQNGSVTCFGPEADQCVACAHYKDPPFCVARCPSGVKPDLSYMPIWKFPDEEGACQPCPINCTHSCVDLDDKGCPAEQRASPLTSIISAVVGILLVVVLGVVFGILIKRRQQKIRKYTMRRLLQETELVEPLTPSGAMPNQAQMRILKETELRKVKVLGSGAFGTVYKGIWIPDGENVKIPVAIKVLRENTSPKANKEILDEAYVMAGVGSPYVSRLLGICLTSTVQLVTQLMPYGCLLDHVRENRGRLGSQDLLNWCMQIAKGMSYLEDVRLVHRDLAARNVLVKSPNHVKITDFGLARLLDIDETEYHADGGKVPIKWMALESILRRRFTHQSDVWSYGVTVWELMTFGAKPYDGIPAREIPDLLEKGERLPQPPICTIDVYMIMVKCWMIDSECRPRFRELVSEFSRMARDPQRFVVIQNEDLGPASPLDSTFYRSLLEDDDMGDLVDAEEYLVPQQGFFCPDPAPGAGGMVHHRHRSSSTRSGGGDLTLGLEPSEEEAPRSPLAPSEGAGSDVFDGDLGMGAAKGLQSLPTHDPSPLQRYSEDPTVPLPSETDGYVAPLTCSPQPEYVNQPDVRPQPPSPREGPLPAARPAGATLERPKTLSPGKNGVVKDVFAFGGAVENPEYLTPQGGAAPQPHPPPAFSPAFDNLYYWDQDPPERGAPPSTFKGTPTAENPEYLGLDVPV

[3] = SK-BR-3 cell growth inhibitors, pilot screen, 24 h, human (AID 572); conditions: SK-BR-3 viability, CellTiter-Glo luminescence, at 10 µM, stronger effect = lower value;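 note: compound exposure lasted between 18 and 24 h rather than exactly 24 h; 100% = carrier-treated control wells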
[4] = HUVEC growth inhibition – cell-based, human, primary screen (AID 575;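 active = viability at or below 30% in both replicate assays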;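 note: 100% = median of untreated cell wells with 0.1% DMSO on each plate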); conditions: HUVEC proliferation, CellTiter-Glo luminescence, 72 h; at 10 µM; stronger effect = lower value
[5] = growth inhibitors of H69AR lung tumor, primary screen, human, duplicate replicates (AID 580;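 active = viability at or under a set limit in both replicates, limit being median viability minus 3 SD, cut at about 48% in these data, passing the limit was not always enough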;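 note: 100% = mean luminescence of untreated wells and 0% = no signal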); conditions: H69AR lung tumor cells viability, ATP luminescence, 72 h; at 10 µM; stronger effect = lower value
[6] = reversal of MRP1-mediated doxorubicin resistance, pilot screen, H69AR cells, doxorubicin co-treatment (AID 601;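 active = viability loss from added drug above about 55%, and viability with drug at most 40%, in both replicates, limit read from the data, passing the limit was not always enough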); conditions: CellTiter-Glo, 72 h, at 10 µM; for differential viability (reversal): stronger effect = higher value
[7] = 384-well plate pilot, post-Golgi transport modulator project, inhibition of yeast transport mutant growth (AID 636; in the data active = inhibition above about 31%); conditions: absorbance 615 nm, about 18 h, stronger effect = higher value
[8] = growth suppression of yeast trafficking mutant, preliminary HTS, modulators of trafficking downstream of Golgi apparatus project, 1536-format plate, OD 615 nm (AID 637; in the data active = inhibition above about 30%); conditions: yeast transport mutant growth, absorbance 615 nm, 18 h; stronger effect = higher value
[9] = OD615 S. cerevisiae growth inhibition, permissive medium, pilot counter-assay, permissive growth control for S. cerevisiae lifespan shortening project (AID 705;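 active = growth inhibition above 25% in both replicates, a cutoff set 3 SD above the mean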); conditions: OD615, 24 h, at 10 µM, stronger effect = higher value
[10] = Restrictive medium S. cerevisiae growth inhibition, OD615, pilot screen of yeast lifespan reduction project, restrictive growth control (AID 706;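 active = growth inhibition above a set limit, 3 SD over mean compound inhibition, in both replicates, cut at about 43% in these data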;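 note: modified DeaD lifespan yeast strain shifted to restrictive glucose medium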); conditions: OD615, 48 h, at 10 µM, stronger effect = higher value
[11] = viability gain of MRP-1-high H69AR cells under doxorubicin, pilot screen, MRP-1 activator project, CellTiter-Glo, duplicate (AID 807;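 active = viability increase at or above a cutoff of the median across tested compounds plus 3 SD, cut at about 8.5% in these data, passing the limit was not always enough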;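 note: compound pretreatment 18-22 h then 72 h combined with doxorubicin; 0% = doxorubicin alone and 100% = vehicle without doxorubicin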); conditions: H69AR viability with doxorubicin, CellTiter-Glo luminescence; at 10 µM; stronger effect = higher value
[12] = growth suppression of beta-catenin knockout HCT116, pilot screen, human colon tumor cells (AID 823;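 active = cell viability at or below a set limit in both duplicate runs, the limit being the all-compound median minus 4 SD, cut at about 23% in these data, passing the limit was not always enough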;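 note: 0% = wells killed by 20 µM Hyamine and 100% = untreated DMSO cell wells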); conditions: CellTiter-Glo, 60 h, at 10 µM, stronger effect = lower value
[13] = growth suppression of PTEN-deleted HCT116, pilot screen, cell-based, HCT116 clonal line, CellTiter-Glo (AID 824;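 active = viability at or below 27.92% in each of two runs, the all-compound median minus 4 SD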;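 note: 0% = 20 µM Hyamine control and 100% = vehicle cell control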); conditions: 60 h, at 10 µM, stronger effect = lower value
[14] = inhibitors of the yeast RAM network, pilot screen, dse1pr::URA3 reporter, 5-FOA selection (AID 869;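 active = inhibition over a set limit, the all-compound mean plus 3 SD, in both replicate runs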;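 note: 0% = DMSO wells with no growth and 100% = 10 µM 1-NA-PP1 with full growth; RAM network block rescues cells from 5-FOA so hits raise OD615 growth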); conditions: S. cerevisiae dse1pr::URA3 5-FOA growth, OD615, 2 d; at 10 µM; stronger effect = higher value; strain carries analog-sensitive mutant Cbk1 kinase
[15] = RAM signaling pathway blockade in yeast – S. cerevisiae, Pdr1DBD-CYC8 efflux-inhibited sensitized strain, primary screen (AID 1298;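 active = RAM network inhibition above 8.4% in each of two replicates, 3 SD over the compound average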;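 note: 0% = DMSO untreated cells without growth and 100% = 10 µM 1-NA-PP1 full growth; higher means more yeast growth rescued from 5-FOA killing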); conditions: S. cerevisiae cbk1-as DSE1-URA3 strain, 5-FOA growth OD615, 2 d; at 50 µM; stronger effect = higher value
[16] = H69AR cells + 2 uM doxorubicin, measured here: viability with 2 uM doxorubicin, stronger effect = lower value
[17] = H69AR cells, compound alone cytotoxicity

Cn1c(=O)c2c(nc(SCCCC#N)n2Cc2c(F)cccc2Cl)n(C)c1=O
77.3%: viability [6, 17]
15.9%: viability [6, 16]
inactive: Her2 level [2] 108% | viability [3] 102% | viability [4] 91.8% | viability [5] 77.3% | inhibition [7] -1.33% | inhibition [8] 1.17% | growth inhibition [9] -13.5% | growth inhibition [10] 5.36% | viability increase [11] -4.16% | viability [12] 89.2% | viability [13] 86.1% | inhibition [14] 3.15% | RAM network inhibition [15] 4.98%
active: differential viability (reversal) ([6]; H69AR cells + 2 uM doxorubicin) 61.3%
102%: viability [1]

Cn1c(NC(=O)c2ccccc2NC(=O)C(C)(C)C)nc2ccccc21
60.6%: viability [6, 17]
inactive: Her2 level [2] 116% | viability [3] 95% | viability [4] 62.8% | viability [5] 60.6% | differential viability (reversal) ([6]; H69AR cells + 2 uM doxorubicin) -16.9% | inhibition [7] -1.73% | inhibition [8] 2.33% | growth inhibition [9] 3.42% | growth inhibition [10] 8.1% | viability increase [11] -2.36% | viability [12] 47.1% | viability [13] 55.1% | inhibition [14] -0.01% | RAM network inhibition [15] 1.74%
95%: viability [1]
77.5%: viability [6, 16]

COC(=O)C1=C(C)NC2=C(C(=O)CCC2)C1c1coc2ccccc2c1=O (stereo not given)
93%: viability [6, 17]
inactive: Her2 level [2] 81% | viability [3] 91% | viability [4] 97.7% | viability [5] 93% | differential viability (reversal) ([6]; H69AR cells + 2 uM doxorubicin) 2.12% | inhibition [7] -3.97% | inhibition [8] -1.5% | growth inhibition [9] -7.39% | growth inhibition [10] 6.02% | viability increase [11] -4.25% | viability [12] 89.4% | viability [13] 90.1% | inhibition [14] 2.04% | RAM network inhibition [15] 1.39%
91%: viability [1]
90.9%: viability [6, 16]

Nc1nc2n(n1)C(c1c(F)cccc1Cl)CC(c1ccc(F)cc1)N2 (stereo not given)
89.6%: viability [6, 16]
102%: viability [1]
inactive: Her2 level [2] 91.5% | viability [3] 102% | viability [4] 103% | viability [5] 86.2% | differential viability (reversal) ([6]; H69AR cells + 2 uM doxorubicin) -3.43% | inhibition [7] -5.2% | inhibition [8] 0.33% | growth inhibition [9] -4.67% | growth inhibition [10] 0.29% | viability increase [11] -2.4% | viability [12] 89.7% | viability [13] 86.9% | inhibition [14] 0.17% | RAM network inhibition [15] 3.18%
86.2%: viability [6, 17]

COc1ccccc1N1C(=O)CCC1(C#N)c1ccccc1 (stereo not given)
97%: viability [1]
96.9%: viability [6, 16]
inactive: Her2 level [2] 102% | viability [3] 97% | viability [4] 104% | viability [5] 117% | differential viability (reversal) ([6]; H69AR cells + 2 uM doxorubicin) 20.5% | inhibition [7] 0.68% | inhibition [8] -3.49% | growth inhibition [9] -7.28% | growth inhibition [10] 0.615% | viability increase [11] -1.56% | viability [12] 108% | viability [13] 99.7% | inhibition [14] 1.52% | RAM network inhibition [15] 2.81%
117%: viability [6, 17]

CN(Cc1ccccc1)S(=O)(=O)c1ccc(S(=O)(=O)N2CCN(CCC#N)CC2)cc1
61.8%: viability [6, 16]
77.2%: viability [6, 17]
91%: viability [1]
inactive: Her2 level [2] 116% | viability [3] 91% | viability [4] 92.4% | viability [5] 77.2% | differential viability (reversal) ([6]; H69AR cells + 2 uM doxorubicin) 15.4% | inhibition [7] -4.23% | inhibition [8] -7.17% | growth inhibition [9] -12% | growth inhibition [10] -4.41% | viability increase [11] -8.59% | viability [12] 96.9% | viability [13] 92.3% | inhibition [14] 0.725% | RAM network inhibition [15] 4.91%

CCOC(=O)c1ccc2[nH]c3c(c2c1)CN(C)CC3
inactive: Her2 level [2] 87.5% | viability [3] 94% | viability [4] 86.6% | viability [5] 93.7% | differential viability (reversal) ([6]; H69AR cells + 2 uM doxorubicin) 7.91% | inhibition [7] -4.27% | inhibition [8] -0.83% | growth inhibition [9] -4.7% | growth inhibition [10] 10.1% | viability increase [11] 0.26% | viability [12] 44% | viability [13] 56.9% | inhibition [14] 0.51% | RAM network inhibition [15] 0.47%
85.8%: viability [6, 16]
94%: viability [1]
93.7%: viability [6, 17]

CCOC(=O)Cc1nnc(NC(=O)c2ccccc2OCC)s1
98%: viability [6, 17]
88.1%: viability [6, 16]
100%: viability [1]
inactive: Her2 level [2] 92.5% | viability [3] 100% | viability [4] 103% | viability [5] 98% | differential viability (reversal) ([6]; H69AR cells + 2 uM doxorubicin) 9.93% | inhibition [7] 0% | inhibition [8] -4.26% | growth inhibition [9] -9.41% | growth inhibition [10] -14.8% | viability increase [11] -0.28% | viability [12] 102% | viability [13] 102% | inhibition [14] 1.33% | RAM network inhibition [15] 3.5%

CCOC(=O)c1cc2c(=O)n3ccccc3nc2n(Cc2ccccc2)c1=N
77%: viability [1]
83.8%: viability [6, 17]
88.3%: viability [6, 16]
inactive: Her2 level [2] 75.5% | viability [3] 77% | viability [4] 84.2% | viability [5] 83.8% | differential viability (reversal) ([6]; H69AR cells + 2 uM doxorubicin) -4.5% | inhibition [7] -4.86% | inhibition [8] -3.28% | growth inhibition [9] -1.11% | growth inhibition [10] -8.62% | viability increase [11] -3.3% | viability [12] 77.1% | viability [13] 71.1% | inhibition [14] 2.4% | RAM network inhibition [15] 0.09%

O=C1CCCc2c1cc(C(=O)NCCCN1CCOCC1)c(=O)n2-c1ccc(Cl)cc1
93.1%: viability [6, 17]
inactive: Her2 level [2] 95.5% | viability [3] 97% | viability [4] 89.9% | viability [5] 93.1% | differential viability (reversal) ([6]; H69AR cells + 2 uM doxorubicin) 10.6% | inhibition [7] -5.07% | inhibition [8] 0.83% | growth inhibition [9] -14.6% | growth inhibition [10] -19.1% | viability increase [11] -2.29% | viability [12] 100% | viability [13] 104% | inhibition [14] 1.44% | RAM network inhibition [15] 2%
97%: viability [1]
82.5%: viability [6, 16]
